Here are results for 24 molecules from PubChem BioAssay AID1259240 (Keith Lab, Institute of Cancer Science, University of …, 2017).

Values without a mark were called inactive. The source made the active and inactive calls. Rule as the data show it: active = fold change mostly below about -2 (no sharp cut-off); inactive = mostly above about -1.8.

The test in a line: TERT promoter activity modulators, primary screen, cell-based, luciferase reporter, human (AID 1259240). Conditions: A2780 TERT promoter luciferase reporter, 16 h; at 20 µM, fold versus average of vehicle-only wells.
With `O=C(CSc1nc(-c2cccs2)cc(C(F)(F)F)n1)NCc1cccnc1`, the fold change was -2.7 (active).

For the molecule `O=C(O)CN1C(=O)/C(=C/c2ccc(SCc3ccccc3)o2)SC1=S`, the fold change is 1.04.

Regarding `CCOCCCNc1nc2c(-c3ccccc3)nnn2c2ccccc12`, the fold change is 1.12.

For the molecule `O=C1c2cccnc2C(=O)N1Cc1ccccc1`, the fold change was 1.84.

Take `C=CCNc1nc2c(c(=O)[nH]c(=O)n2C)n1CCOc1ccccc1`: the fold change is -1.07.

Consider `O=C(CN1C(=O)C2(OCCO2)c2ccccc21)c1ccc(F)cc1`, for which the fold change is 1.12.

On to `COc1ccc(NC(=O)CN2N=NC3C(=O)N(c4ccc(Cl)cc4)C(=O)C32)c(OC)c1` (centres undefined), for which the fold change was -1.12.

For `CCOC(=O)C1=C(CS(=O)(=O)c2ccccc2)NC(=O)NC1c1ccccc1` (centres undefined), the fold change was 1.91.

Regarding `Cc1nc2cc(-c3cccc(F)c3)nn2c(C)c1CCC(=O)N1CCc2ccccc21`, the fold change was -2.84 (active).

Turning to `COC(=O)c1ccc(-c2nn(C)c(=O)c3ccccc23)cc1`, the fold change is -1.09.

Take `COc1ccc(/C=C/c2nc3scc(-c4cccs4)c3c(=O)o2)cc1`: the fold change was -1.6.

As for `CC(=O)N(C1=C(N(C)C)C(=O)c2ccccc2C1=O)c1cc(C)cc(C)c1`, the fold change was -1.54.

`CCc1c(C)sc(NC(=O)c2cc(C)no2)c1C#N`: the fold change was 1.32.

Consider `CCOc1ccc(-n2c(C)c(C(C)=O)c3cc(OCC(N)=O)ccc32)cc1`, for which the fold change is -1.01.

Regarding `COc1ccc(Cl)cc1Nc1nc(-c2c(C)nc3ncccn23)cs1`, the fold change is -3.45 (active).

As to `COc1ccc(Nc2c(-c3c[nH]c4ccccc34)nc3cnccn23)cc1`, the fold change is -1.09.

With `CCOC(=O)N1CCN(c2c(NCCCOC)c(=O)c2=O)CC1`, the fold change is 1.11.

With `COc1ccc(-c2cc3ccccc3n2CC(O)CN2CCN(CCO)CC2)cc1` (centres undefined), the fold change is -1.49.

`Cc1nn2c(=O)/c(=C/c3ccc(Cl)c(Cl)c3)sc2nc1=O`: the fold change was 1.84.

For `COC(=O)c1ccc(C2Oc3c(OC)cccc3C3CC(c4cccs4)=NN32)cc1` (centres undefined), the fold change is -1.08.

With `O=C(O)CN1C(=O)/C(=C\c2cn(Cc3ccc(F)cc3)c3ccccc23)SC1=S`, the fold change was -1.28.

As for `CCOC(=O)C1=C(CS(=O)(=O)c2ccccc2)NC(=O)NC1c1cc(OC)c(OC)cc1OC` (centres undefined), the fold change is 1.83.

For the molecule `O=C(CSc1nc(-c2ccco2)cc(C(F)(F)F)n1)N1CCc2ccccc21`, the fold change is -1.91.

Consider `COc1ccccc1CNc1nc2ccccc2n2nnnc12`, for which the fold change is -3.71 (active).
